This passage reports Potency and activity change, negative = inhibition results from PubChem BioAssay AID886 (National Center for Advancing Translational Sciences (NCATS), 2007).

Several values for one entry are separate records, joined by “and”; a condition that tells them apart may be missing. Equal entries are not always repeated. The whole screen tested about 73,000 compounds, of which about 2,500 (3.4%) were called active. A call without a number means that no potency is given here. Inconclusive results (about 7%) are left out. The full list was thinned out, with actives kept by preference. Unmarked numbers belong to inactive results. Calls come from the whole dose curve; as a rule, active = well fitted inhibition curve with a large enough effect; inconclusive = small, poorly fitted or top-dose-only effect; inactive = no such curve, though single readings can be large or run the other way.
Potency is the fitted concentration of half-maximal effect.

Chain of 3-hydroxyacyl-CoA dehydrogenase type-2 (Homo sapiens) (Q99714 whole entry, looked up): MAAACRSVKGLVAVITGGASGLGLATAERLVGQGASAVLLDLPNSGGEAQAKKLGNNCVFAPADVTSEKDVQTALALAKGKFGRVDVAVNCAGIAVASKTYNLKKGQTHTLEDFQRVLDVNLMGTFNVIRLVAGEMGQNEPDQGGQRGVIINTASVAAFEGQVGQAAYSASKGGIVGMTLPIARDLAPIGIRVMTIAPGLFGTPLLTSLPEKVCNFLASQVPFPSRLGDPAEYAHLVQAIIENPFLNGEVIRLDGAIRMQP
Chain of 3-hydroxyacyl-CoA dehydrogenase type-2 (Homo sapiens) (Q99714 whole entry, looked up): as above

This assay has as its target 3-hydroxyacyl-CoA dehydrogenase type-2 (Homo sapiens) (UniProt Q99714). In words: qHTS Assay for Inhibitors of HADH2 (Hydroxyacyl-Coenzyme A Dehydrogenase, Type II). Note: nearly all actives have a fitted effect of over 60% in size. To be noted: recombinant HADH2, NADH fluorescence, beta-hydroxybutyryl-CoA; series mostly up to 57.1 µM. The text has this:
Assay Overview: NIH Molecular Libraries Screening Centers Network [MLSCN] NIH Chemical Genomics Center [NCGC] Structural Genomics Consortium [SGC] Grant Number: None HADH2: Hydroxyacyl-Coenzyme A dehydrogenase, type II, was supplied by researchers at the Structural Genomics Consortium, Oxford University lab (PI Udo Oppermann). The mitochondrial enzyme 17-hydroxysteroid dehydrogenase type 10 (HSD17-10) previously classified as type II hydroxyacyl-CoA dehydrogenase (HADH2) catalyzes the NAD+ dependent oxidation of a variety of substrates including acyl-CoAs, androgens and neurosteroids as well as bile acids(Shafqat N, Marschall HU, Filling C, et al. Biochemical Journal. 2003;376(Pt 1):49-60). The role in neurodegeneration by binding to amyloid-peptide led to its identification (Oppermann UC, et al FEBS Letters. 1999;451(3):238-242 and Yan SD, et al. Nature. 1997;389(6652):689-695), and mutations in its gene appear to be causative for 2-methyl-3-hydroxybutyryl-CoA dehydrogenase deficiency (Ofman R, et al. American Journal of Human Genetics. 2003;72(5):1300-1307). The enzyme was produced by E.coli fermentation as His-tagged recombinant for the purpose of X-ray structure determination, and had been mass-spectrometry characterized. Inhibition of HADH2 activity was screened by utilizing beta-hydroxybutyryl coenzyme A as an electron donor and NAD+ as an electron acceptor/cofactor. An increase in the fluorescence intensity due to conversion of NAD+ to NADH was used to measure the enzyme activity.
Assay Protocol: Buffer: 100 mM Tris-HCl pH 9.0, containing 0.01 % Tween-20. Reagents/Controls: Buffer in columns 3 and 4 as negative control (no enzyme). Substrate/cofactor solution: 1 mM NAD+ and 90 uM beta-hydroxybutyryl coenzyme A (Sigma-Aldrich, St. Louis, MO) final concentrations dispensed throughout the plate. Enzyme: 20 nM HADH2 final concentration in columns 1, 2, 5-48. Column 1 is neutral (100% activity). Column 2 contained titration of apomorphine (Sigma-Aldrich, A 4393, PubChem CID 2215, top concentration 500 uM, then 1:2 dilution in duplicate) Assay Steps: Three uL of enzyme were dispensed to 1536-well Greiner black solid bottom plates. Compounds and controls (23 nL) were transferred via Kalypsys PinTool. The plates were incubated for 15 min at room temperature, and then 1 uL of substrate/cofactor solution was added to start the reaction. The plates were immediately transferred to and read every 30 seconds for 4 min on ViewLux High-throughput CCD imager (Perkin-Elmer) using 360 nm excitation and 450 nm emission fluorescence protocol. The fluorescence intensity difference between the last and the first time points was used to compute reaction progress.
With `Cc1cc(C)c2c(n1)nn1c(-n3ccnc3)cc(C)nc21`, the Potency result is “inactive”.

In the case of `O=C(CSC1=Nc2ccccc2C2=NC(c3ccccc3)C(=O)N12)NCC1CCCO1` (stereo not drawn), the Potency was 31.6 µM (active).

Regarding `Cc1ccc(S(=O)(=O)NCc2nc3ccccc3c(=O)n2N)cc1`, the Potency result was “inactive”.

`Cc1nc2cnc(N3CCNCC3)nc2n(CCc2ccccc2)c1=O`: the Potency result was “inactive”.

For `O=C(COC(=O)c1ccc(Oc2ccccc2)cc1)Nc1nnc(-c2ccccc2)o1`, the Potency result is “inactive”.

Regarding `CN(C)CCCCNC(=O)c1ccc(Cc2nc3ccccc3[nH]2)cc1`, the Potency result was “inactive”.

Consider `COc1ccc2nccc(C(=O)O)c2c1`, for which the activity change, negative = inhibition is 10.9% [at 25.6 µM].

For `COc1ccc(-n2c(C)nc3c(cnn3-c3ccccc3)c2=O)cc1`, the Potency entry is “inactive”.

As for `COC(=O)[C@@]1(C)C=C[C@@H](Cc2ccccc2)N1C(C)=O`, the Potency result was “inactive”.

On to `CCCCC[C@H](O)CCCC(=O)O`, for which the Potency result was “inactive”.

As for `c1cnn(-c2cc(N3CCOCC3)ncn2)c1`, the Potency entry is “inactive”.

Consider `COc1ccc(-c2n[nH]c(C)c2-c2ccc(OC)c(OC)c2)c(O)c1`, for which the Potency result was “inactive”.

For `CCCC[C@H]1C(=O)N(c2ccccc2)N(c2ccc(O)cc2)C1=O`, the Potency entry is “inactive”.

For the molecule `COC(=O)c1cccc(NC(=O)CSc2nc(C)cc(=O)[nH]2)c1`, the Potency entry was “inactive”.

Turning to `CCOc1nc(OCC)nc(-n2cc(-c3ccccc3)nn2)n1`, the Potency result was “inactive”.

Take `CCN1C(=O)/C(=C\N2CCN(c3cccc(Cl)c3)CC2)SC1=S`: the Potency entry was “inactive”.

As for `C=C(C)C1CC=C(C)C(O)C1` (stereo not drawn), the Potency result was “inactive”.

For the molecule `COC(=O)C1=C(C)N(Cc2ccccc2)C2=C3C(=O)N(c4ccccc4)C(=O)C3[C@@](O)(C(=O)OC)C(=O)N2C1c1ccccc1` (stereo partly drawn), the activity change, negative = inhibition was 10.1% [at 11.4 µM] and 2.48% [at 11.4 µM].

For `Fc1ccc(-c2ccc(-c3nn4c(-c5ccco5)nnc4s3)o2)cc1`, the Potency result was “inactive”.

With `COC(=O)C1(C)C=CCN1C(=O)c1ccccc1` (stereo not drawn), the Potency entry is “inactive”.

On to `CC1(CCC(=O)OC2CCCCC2)OCCO1`, for which the activity change, negative = inhibition was -20.4% [at 11.4 µM].

On to `Cc1ccc2oc(=O)ccc2c1`, for which the Potency result is “inactive”.

In the case of `O=C(Cn1ccc(=O)[nH]c1=O)Nc1ccc(C(=O)O)c(O)c1`, the activity change, negative = inhibition is -10.7% [at 11.4 µM].

As for `COc1cccc([C@H](O)Cn2cc(-c3ccc(CON=C(C)C)cc3)nn2)c1`, the activity change, negative = inhibition was 4.01% [at 11.4 µM].

As for `O=c1c(-c2ccccc2)coc2c(CN3CCOCC3)c(O)ccc12`, the Potency entry is “inactive”.

For `Cc1cc(C)c2c(n1)nn1c(N3CCOCC3)cc(C)nc21`, the Potency was 25.1 µM (active).

Consider `COC(=O)C(C)Sc1ccc2nnc(-c3cccc(F)c3)n2n1` (stereo not drawn), for which the Potency was 12.6 µM (active).

Take `O=C(O)c1cccc(S(=O)(=O)NCCO)c1`: the activity change, negative = inhibition is -11.5% [at 11.4 µM].

As for `CN(C)C(=O)/N=N\C(=O)N(C)C`, the Potency was 0.631 µM (active).

As for `COCCn1c(=O)c(C)nc2cnc(N(C)C)nc21`, the Potency result was “inactive”.

Regarding `COc1cccc(-c2nn(C)c3sc(C(=O)N4CCN(c5ccccc5)CC4)cc23)c1`, the Potency result was “inactive”.

With `COc1ccc(-n2c(C)cc(C(=O)CSc3nnc(-c4cccs4)o3)c2C)cc1`, the Potency entry was “inactive”.

Consider `Cc1ccc(-n2ncc3c(N4CCN(c5ccc(F)cc5)CC4)ncnc32)c(C)c1`, for which the Potency result is “inactive”.

`CN1CCC2(CC1)CCN(S(=O)(=O)c1ccccc1)CC2`: the Potency result is “inactive”.

As for `CCc1c(C)nc2cc(-c3cccs3)[nH]n2c1=O`, the Potency is 39.8 µM (active).

Consider `CCCCCCCCCCCC(=O)O`, for which the Potency entry was “inactive”.

On to `CC(=O)Nc1cccc(-c2cnc3ccccc3n2)c1`, for which the Potency entry is “inactive”.

Take `COc1ccc(-n2c(=O)c(C)nc3cnc(N4CCOCC4)nc32)cc1`: the Potency entry was “inactive”.

As to `CN(c1ccccc1)c1ccc(/C=c2\s/c(=C(/C#N)C(=O)C(C)(C)C)n(Cc3ccco3)c2=O)cc1`, the Potency result is “inactive”.

Take `CCC[C@@H]1C[C@@]1(CCC)[C@@H](NC(=O)c1ccccc1)c1ccc(C(=O)OC)cc1`: the Potency entry is “inactive”.

Regarding `O=C(O)c1c(Br)c(Br)c(Br)c(Br)c1C1c2ccc(O)cc2Oc2cc(O)ccc21`, the Potency was 1.58 µM (active).

Take `Nc1ccc2[nH]cc(CCC(=O)O)c2c1`: the activity change, negative = inhibition is -22.6% [at 11.4 µM].

Take `CC(C)N(CCNC(=O)c1ccc(-n2c(=O)c(=O)[nH]c3ccccc32)cc1)C(C)C`: the Potency result is “inactive”.

Turning to `O=C(NCc1ccccn1)c1ccc2nc(-c3ccco3)c(-c3ccco3)nc2c1`, the Potency is 5.01 µM (active).

Regarding `CC(=O)N1CCC2(CCCN(Cc3ccccc3)C2)CC1`, the Potency result was “inactive”.

As for `CCOC(=O)CCc1c(C)c2ccc(OCc3nn[nH]n3)c(C)c2oc1=O`, the Potency is 25.1 µM (active).

In the case of `O=C(c1ccc(F)cc1)C1CCN(CCCCc2ccccc2)CC1`, the Potency result is “inactive”.

On to `COc1ccc(-c2[nH]nc3c2C(c2ccncc2)C(C#N)=C(N)O3)cc1` (stereo not drawn), for which the Potency result is “inactive”.
